Data from ChEMBL document CHEMBL1961873, “Compounds: GSK PKIS; Assays: Nanosyn kinase panel” (2012).

Columns and labels:
[1] = target: Protein kinase C gamma type (Homo sapiens) (UniProt P05129); details: at 1 µM;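 further: each value is an averaged percent inhibition of the enzyme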
[2] = target: T1, Protein kinase C iota type (Homo sapiens) (UniProt P41743); details: at 0.1 µM
T1 sequence (whole entry): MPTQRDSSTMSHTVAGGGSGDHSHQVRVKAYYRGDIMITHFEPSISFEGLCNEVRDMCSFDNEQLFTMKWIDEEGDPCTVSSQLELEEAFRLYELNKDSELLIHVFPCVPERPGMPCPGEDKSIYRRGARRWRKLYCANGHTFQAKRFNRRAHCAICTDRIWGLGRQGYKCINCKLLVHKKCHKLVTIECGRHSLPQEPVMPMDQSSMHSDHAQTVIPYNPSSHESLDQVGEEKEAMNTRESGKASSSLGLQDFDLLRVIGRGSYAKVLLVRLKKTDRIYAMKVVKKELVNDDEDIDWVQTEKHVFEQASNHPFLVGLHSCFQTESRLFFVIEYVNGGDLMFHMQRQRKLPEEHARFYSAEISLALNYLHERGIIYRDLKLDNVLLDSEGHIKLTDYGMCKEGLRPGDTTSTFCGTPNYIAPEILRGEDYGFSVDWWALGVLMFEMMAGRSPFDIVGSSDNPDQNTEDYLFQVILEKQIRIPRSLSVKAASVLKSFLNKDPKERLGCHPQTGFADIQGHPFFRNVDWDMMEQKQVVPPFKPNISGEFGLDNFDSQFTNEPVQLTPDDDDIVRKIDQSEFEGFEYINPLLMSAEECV

[3] = target: T1, Protein kinase C iota type (Homo sapiens); details: at 1 µM
[4] = target: Protein kinase C theta type (Homo sapiens) (UniProt Q04759); details: at 0.1 µM
Chain of Protein kinase C theta type (Homo sapiens) (Q04759 whole entry, looked up): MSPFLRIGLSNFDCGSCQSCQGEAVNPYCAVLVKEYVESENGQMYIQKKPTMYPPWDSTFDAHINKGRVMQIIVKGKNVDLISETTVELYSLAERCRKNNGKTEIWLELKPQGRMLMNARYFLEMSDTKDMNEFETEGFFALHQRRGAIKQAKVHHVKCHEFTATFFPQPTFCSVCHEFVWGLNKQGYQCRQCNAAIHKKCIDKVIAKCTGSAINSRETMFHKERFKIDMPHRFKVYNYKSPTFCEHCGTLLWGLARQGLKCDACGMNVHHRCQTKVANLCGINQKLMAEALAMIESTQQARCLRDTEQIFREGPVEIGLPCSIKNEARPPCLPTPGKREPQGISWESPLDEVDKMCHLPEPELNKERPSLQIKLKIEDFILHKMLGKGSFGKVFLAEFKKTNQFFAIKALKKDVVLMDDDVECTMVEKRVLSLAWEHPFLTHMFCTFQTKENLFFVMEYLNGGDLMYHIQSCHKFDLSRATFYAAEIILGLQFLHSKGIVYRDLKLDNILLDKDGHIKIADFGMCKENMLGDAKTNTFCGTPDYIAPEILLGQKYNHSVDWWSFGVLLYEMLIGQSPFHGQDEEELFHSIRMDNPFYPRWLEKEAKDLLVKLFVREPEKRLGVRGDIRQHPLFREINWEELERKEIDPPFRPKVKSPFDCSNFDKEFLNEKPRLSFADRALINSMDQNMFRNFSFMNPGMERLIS

[5] = target: Protein kinase C theta type (Homo sapiens) (UniProt Q04759); details: at 1 µM
[6] = target: Protein kinase C beta type (Homo sapiens) (UniProt P05771); details: at 0.1 µM
Chain of Protein kinase C beta type (Homo sapiens) (P05771 2-671 limits assumed): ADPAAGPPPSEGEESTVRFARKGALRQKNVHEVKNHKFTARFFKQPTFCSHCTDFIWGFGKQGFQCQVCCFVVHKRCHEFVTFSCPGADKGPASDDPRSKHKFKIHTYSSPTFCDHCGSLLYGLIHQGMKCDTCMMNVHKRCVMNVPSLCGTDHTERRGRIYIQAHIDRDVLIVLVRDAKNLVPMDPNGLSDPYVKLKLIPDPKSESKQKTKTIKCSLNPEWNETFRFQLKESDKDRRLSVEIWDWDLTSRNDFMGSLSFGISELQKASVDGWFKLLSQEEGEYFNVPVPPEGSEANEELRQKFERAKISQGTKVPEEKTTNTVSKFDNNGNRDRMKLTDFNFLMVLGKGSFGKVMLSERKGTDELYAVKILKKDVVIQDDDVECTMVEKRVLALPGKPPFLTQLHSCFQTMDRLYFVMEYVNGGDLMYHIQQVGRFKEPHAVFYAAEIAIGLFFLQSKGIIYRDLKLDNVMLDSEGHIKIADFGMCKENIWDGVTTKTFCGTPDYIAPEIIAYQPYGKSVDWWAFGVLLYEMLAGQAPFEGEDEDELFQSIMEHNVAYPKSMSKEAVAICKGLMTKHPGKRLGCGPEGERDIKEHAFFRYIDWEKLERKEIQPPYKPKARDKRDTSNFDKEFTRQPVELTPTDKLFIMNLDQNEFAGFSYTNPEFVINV

[7] = target: Protein kinase C beta type (Homo sapiens) (UniProt P05771); details: at 1 µM
[8] = target: T2, Serine/threonine-protein kinase D1 (Homo sapiens) (UniProt Q15139); details: at 0.1 µM
T2 sequence (whole entry): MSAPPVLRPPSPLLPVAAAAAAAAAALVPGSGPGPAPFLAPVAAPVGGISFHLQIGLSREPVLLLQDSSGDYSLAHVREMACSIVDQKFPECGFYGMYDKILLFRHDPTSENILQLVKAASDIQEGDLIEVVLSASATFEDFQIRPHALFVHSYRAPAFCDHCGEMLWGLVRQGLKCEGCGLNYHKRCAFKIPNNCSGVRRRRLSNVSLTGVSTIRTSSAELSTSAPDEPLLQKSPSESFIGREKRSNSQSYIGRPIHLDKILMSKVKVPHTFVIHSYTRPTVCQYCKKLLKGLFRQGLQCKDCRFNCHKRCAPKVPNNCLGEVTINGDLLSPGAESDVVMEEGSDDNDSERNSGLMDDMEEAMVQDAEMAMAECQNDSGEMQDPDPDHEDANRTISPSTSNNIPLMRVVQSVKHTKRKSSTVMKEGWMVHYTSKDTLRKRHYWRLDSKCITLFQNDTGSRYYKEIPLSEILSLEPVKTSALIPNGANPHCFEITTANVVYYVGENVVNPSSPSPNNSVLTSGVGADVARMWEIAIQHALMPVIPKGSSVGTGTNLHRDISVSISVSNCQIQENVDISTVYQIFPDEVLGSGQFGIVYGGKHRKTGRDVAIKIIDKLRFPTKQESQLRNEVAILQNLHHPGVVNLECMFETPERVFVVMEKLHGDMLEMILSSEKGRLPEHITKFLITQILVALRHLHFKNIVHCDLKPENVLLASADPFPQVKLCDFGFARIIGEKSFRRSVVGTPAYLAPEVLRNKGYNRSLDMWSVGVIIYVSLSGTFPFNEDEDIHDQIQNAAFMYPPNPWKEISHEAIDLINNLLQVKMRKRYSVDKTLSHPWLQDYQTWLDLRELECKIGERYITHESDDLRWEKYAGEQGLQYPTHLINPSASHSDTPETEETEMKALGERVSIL

[9] = target: T2, Serine/threonine-protein kinase D1 (Homo sapiens); details: at 1 µM
[10] = target: T3, Serine/threonine-protein kinase D2 (Homo sapiens) (UniProt Q9BZL6); details: at 0.1 µM
T3 sequence (whole entry): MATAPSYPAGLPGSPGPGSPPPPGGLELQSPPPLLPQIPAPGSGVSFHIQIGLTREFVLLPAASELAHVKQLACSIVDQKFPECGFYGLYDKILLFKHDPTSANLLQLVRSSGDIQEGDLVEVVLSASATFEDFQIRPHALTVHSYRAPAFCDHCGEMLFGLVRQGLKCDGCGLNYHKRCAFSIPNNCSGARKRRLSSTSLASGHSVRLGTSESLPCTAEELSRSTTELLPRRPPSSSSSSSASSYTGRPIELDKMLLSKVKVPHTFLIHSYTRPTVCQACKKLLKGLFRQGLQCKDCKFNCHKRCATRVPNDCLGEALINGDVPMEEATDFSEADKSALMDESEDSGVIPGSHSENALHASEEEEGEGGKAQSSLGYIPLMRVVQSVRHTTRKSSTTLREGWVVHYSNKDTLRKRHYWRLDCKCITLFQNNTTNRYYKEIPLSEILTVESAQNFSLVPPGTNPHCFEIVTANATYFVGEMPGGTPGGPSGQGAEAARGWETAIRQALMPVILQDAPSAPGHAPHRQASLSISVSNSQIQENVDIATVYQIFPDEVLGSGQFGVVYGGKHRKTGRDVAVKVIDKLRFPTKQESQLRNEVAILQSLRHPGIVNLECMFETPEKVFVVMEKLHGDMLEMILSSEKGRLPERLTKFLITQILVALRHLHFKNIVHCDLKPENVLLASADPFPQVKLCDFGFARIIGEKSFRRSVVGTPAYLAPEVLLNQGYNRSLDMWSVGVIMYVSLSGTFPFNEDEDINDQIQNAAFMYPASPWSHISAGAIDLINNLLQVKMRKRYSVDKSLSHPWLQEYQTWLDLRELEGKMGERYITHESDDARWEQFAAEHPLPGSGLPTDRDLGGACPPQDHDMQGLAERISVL

[11] = target: T3, Serine/threonine-protein kinase D2 (Homo sapiens); details: at 1 µM
[12] = target: T4, Serine/threonine-protein kinase D3 (Homo sapiens) (UniProt O94806); details: at 0.1 µM
T4 sequence (whole entry): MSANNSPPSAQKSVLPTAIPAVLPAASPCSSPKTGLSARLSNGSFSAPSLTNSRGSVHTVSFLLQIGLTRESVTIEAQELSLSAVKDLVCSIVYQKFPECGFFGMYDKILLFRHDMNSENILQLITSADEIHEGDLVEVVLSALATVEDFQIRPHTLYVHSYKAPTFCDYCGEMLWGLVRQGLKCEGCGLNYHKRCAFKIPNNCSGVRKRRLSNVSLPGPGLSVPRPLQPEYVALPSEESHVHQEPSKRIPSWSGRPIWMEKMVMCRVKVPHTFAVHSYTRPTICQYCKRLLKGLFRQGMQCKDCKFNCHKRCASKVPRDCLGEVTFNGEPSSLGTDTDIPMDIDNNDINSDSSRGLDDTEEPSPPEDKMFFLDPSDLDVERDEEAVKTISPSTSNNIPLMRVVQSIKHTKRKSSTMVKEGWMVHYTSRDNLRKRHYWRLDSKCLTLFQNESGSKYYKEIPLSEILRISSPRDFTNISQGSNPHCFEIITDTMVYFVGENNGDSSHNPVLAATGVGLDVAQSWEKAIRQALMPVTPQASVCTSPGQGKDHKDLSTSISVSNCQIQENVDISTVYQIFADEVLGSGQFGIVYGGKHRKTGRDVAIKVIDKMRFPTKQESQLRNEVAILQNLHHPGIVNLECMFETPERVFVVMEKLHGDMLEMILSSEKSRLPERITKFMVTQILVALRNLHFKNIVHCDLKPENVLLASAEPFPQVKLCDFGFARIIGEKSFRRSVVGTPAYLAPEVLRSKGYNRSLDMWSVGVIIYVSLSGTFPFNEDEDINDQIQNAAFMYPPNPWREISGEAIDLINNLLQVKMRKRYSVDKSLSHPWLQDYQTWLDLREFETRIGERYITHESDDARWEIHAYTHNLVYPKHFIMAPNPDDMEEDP

[13] = target: T4, Serine/threonine-protein kinase D3 (Homo sapiens); details: at 1 µM
[14] = target: T5, cGMP-dependent protein kinase 1 (Homo sapiens) (UniProt Q13976); details: at 0.1 µM
T5 sequence (whole entry): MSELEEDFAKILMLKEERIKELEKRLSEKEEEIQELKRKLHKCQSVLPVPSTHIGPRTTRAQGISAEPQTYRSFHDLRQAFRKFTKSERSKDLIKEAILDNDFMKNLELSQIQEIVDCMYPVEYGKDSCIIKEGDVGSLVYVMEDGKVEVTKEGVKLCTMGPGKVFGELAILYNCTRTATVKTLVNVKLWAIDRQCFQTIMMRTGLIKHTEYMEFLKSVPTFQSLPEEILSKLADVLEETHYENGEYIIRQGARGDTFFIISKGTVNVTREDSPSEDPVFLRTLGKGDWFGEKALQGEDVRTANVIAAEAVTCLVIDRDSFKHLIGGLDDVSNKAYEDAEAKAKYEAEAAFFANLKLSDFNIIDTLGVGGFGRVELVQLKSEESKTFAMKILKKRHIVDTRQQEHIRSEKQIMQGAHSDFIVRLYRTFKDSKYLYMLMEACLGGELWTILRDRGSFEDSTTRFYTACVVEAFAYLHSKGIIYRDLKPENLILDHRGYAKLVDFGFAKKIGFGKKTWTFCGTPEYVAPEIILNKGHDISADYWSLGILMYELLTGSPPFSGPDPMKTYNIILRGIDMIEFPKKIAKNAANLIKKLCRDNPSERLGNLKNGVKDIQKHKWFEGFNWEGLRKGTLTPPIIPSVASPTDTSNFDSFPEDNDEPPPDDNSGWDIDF

[15] = target: T5, cGMP-dependent protein kinase 1 (Homo sapiens); details: at 1 µM
[16] = target: T6, cGMP-dependent protein kinase 2 (Homo sapiens) (UniProt Q13237); details: at 0.1 µM
T6 sequence (whole entry): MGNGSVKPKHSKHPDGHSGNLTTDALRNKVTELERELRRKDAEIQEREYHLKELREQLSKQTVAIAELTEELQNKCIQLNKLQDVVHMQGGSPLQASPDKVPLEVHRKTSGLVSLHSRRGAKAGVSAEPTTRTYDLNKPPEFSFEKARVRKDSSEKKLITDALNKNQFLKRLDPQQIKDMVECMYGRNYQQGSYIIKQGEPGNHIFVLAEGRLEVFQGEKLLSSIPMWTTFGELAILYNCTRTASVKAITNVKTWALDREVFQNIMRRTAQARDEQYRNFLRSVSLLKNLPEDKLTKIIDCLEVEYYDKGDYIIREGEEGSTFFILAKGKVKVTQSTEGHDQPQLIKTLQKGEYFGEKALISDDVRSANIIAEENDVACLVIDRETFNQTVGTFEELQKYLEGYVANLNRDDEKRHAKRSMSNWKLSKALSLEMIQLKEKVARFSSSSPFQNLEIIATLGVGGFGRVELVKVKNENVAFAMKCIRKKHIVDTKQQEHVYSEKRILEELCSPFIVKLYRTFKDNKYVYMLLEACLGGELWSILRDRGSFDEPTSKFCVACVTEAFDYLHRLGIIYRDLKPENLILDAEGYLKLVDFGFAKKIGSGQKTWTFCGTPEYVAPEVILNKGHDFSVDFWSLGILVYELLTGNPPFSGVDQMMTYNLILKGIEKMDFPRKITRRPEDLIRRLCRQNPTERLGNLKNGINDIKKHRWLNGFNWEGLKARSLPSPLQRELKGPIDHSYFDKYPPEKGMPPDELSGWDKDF

[17] = target: T6, cGMP-dependent protein kinase 2 (Homo sapiens); details: at 1 µM
[18] = target: T7, cAMP-dependent protein kinase catalytic subunit PRKX (Homo sapiens) (UniProt P51817); details: at 0.1 µM
T7 sequence (whole entry): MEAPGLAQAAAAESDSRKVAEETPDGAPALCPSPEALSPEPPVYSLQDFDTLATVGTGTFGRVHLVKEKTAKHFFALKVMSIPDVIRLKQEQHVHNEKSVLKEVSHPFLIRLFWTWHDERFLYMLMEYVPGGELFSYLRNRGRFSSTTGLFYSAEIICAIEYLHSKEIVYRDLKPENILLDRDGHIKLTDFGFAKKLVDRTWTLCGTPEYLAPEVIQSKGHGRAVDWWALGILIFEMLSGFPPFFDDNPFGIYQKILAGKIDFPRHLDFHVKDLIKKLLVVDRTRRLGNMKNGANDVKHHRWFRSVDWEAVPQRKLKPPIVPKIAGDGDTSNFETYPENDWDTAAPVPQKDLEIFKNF

[19] = target: T7, cAMP-dependent protein kinase catalytic subunit PRKX (Homo sapiens); details: at 1 µM
[20] = target: Rho-associated protein kinase 1 (Homo sapiens) (UniProt Q13464); details: at 0.1 µM;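 further: values are mean percent inhibition of ROCK1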
Chain of Rho-associated protein kinase 1 (Homo sapiens) (Q13464 2-1354 limits assumed): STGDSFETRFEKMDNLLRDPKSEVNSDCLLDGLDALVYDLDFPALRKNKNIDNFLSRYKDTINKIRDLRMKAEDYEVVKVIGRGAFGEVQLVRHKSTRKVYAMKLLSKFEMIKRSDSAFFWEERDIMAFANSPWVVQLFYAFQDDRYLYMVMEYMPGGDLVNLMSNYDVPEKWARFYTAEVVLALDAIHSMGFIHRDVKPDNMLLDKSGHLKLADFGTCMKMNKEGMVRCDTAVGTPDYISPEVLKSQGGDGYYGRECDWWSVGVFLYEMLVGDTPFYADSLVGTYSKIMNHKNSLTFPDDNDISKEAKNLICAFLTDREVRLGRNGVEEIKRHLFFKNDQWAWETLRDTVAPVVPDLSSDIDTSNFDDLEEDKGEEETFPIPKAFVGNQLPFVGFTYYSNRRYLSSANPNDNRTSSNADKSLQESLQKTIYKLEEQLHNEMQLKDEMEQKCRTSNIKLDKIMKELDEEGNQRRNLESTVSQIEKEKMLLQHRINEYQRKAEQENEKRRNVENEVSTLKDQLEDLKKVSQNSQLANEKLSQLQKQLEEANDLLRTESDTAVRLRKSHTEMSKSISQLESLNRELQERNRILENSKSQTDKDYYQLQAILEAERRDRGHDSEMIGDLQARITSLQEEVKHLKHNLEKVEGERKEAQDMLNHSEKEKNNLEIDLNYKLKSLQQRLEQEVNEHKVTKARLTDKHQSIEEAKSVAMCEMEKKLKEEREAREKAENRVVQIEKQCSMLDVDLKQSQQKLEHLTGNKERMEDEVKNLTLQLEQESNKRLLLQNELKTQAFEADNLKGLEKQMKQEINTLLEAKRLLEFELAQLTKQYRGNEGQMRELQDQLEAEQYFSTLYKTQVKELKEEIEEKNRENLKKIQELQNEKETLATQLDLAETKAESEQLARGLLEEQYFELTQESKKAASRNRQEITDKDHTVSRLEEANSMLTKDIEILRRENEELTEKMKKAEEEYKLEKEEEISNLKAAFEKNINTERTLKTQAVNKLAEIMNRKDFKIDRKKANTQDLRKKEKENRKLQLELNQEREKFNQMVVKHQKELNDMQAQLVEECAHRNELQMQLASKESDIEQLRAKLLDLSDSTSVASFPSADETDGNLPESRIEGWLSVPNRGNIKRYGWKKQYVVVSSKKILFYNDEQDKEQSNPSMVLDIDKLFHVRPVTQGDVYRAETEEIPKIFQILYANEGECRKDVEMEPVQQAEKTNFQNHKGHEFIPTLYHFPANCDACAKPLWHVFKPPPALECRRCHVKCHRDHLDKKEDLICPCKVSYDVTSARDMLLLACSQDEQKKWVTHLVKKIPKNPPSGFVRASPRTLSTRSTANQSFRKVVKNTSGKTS

Structure (SMILES) | inhibition [1] | inhibition [2] | inhibition [3] | inhibition [4] | inhibition [5] | inhibition [6] | inhibition [7] | inhibition [8] | inhibition [9] | inhibition [10] | inhibition [11] | inhibition [12] | inhibition [13] | inhibition [14] | inhibition [15] | inhibition [16] | inhibition [17] | inhibition [18] | inhibition [19] | inhibition [20]
Cc1cccc(-c2n[nH]cc2-c2ccc3ncccc3n2)n1 | 0.55% | 0.4% | -1.7% | 0.33% | -0.49% | 0.52% | 0.49% | 2.77% | 32.8% | 5.63% | 46.9% | 2.2% | 30.5% | 1.36% | 0.89% | 0.94% | 0.72% | 0.91% | 1.8% | 0.48%
CNC(=O)c1cncc(/C=C/c2c(Cl)cccc2Cl)c1 | 1.44% | 0.96% | 0.96% | 1.94% | 1.94% | 0.86% | 1.27% | 2.34% | 5% | 1.54% | 3.77% | 1.19% | 4.45% | 4.02% | 5.23% | 1.23% | 4.56% | 1.86% | 1.79% | 1.46%
COc1ccc(COc2ccc(Cc3cnc(N)nc3N)cc2OC)cc1 | 0.23% | 0.94% | 2.56% | 0.95% | -0.58% | 2% | 1.96% | 0.61% | 2.03% | -0.07% | 4.2% | 0.01% | 2.56% | 4.15% | 3.2% | 2.89% | 3.2% | 2.09% | 1.07% | 2.35%
